Pf Dd2 inh: P. falciparum Dd2 growth inhibitors, primary screen, SYBR Green fluorescence, single dose replicates | AID 1159554, 2015 | activity change, % at 10 µM | 2.3% of 94,000 active | 72 h; hits give low values; in the data active = activity change below about -80%
Tcruzi prolif: T. cruzi intracellular proliferation inhibitors, primary screen, cell-based, beta-gal Tulahuen parasites, NIH3T3 host, luminescence; T. cruzi beta-gal in NIH3T3, GalScreen luminescence, 90 h; inhibition, % at 8.34 µM; 5.9% of 77,000 active; AID 624255, 2012;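 active = mean inhibition above about 93%, with at least 55% of replicates each passing it, limit read from the data, passing the limit was not always enough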
C diff HTS: C. difficile growth inhibitors, primary screen, HTS; Clostridium difficile clinical isolate growth, OD600, 24 h; hits give low values; growth activity, negative = inhibition, % at 16 µg/mL (by protocol); 0.25% of 86,000 active; AID 1259249, 2017;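 active = mean growth activity at or below -80% and every replicate also at or below -80%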
A number is an active result; - = inactive; . = no result given; ! = not active in a repeat. Compounds with a hit are over-represented: about 6.8% of the library has one in this group of screens.

SMILES | Pf Dd2 inh | Tcruzi prolif | C diff HTS
C[C@H]1CN([C@@H](C)CO)C(=O)c2cc(NC(=O)Nc3ccccc3)ccc2O[C@H]1CN(C)Cc1ccc(Cl)c(Cl)c1 | - | - | -
O=C(C[C@H]1CC[C@H](NC(=O)C2CCC2)[C@H](CO)O1)NCC1CC1 | - | - | .
C[C@@H]1CN([C@H](C)CO)S(=O)(=O)c2ccc(C#CCN(C)C)cc2O[C@@H]1CN(C)C(=O)c1ccccc1F | - | - | -
C[C@H](CO)N1C[C@H](C)[C@H](CN(C)C)OCCCC[C@H](C)Oc2ccc(NS(=O)(=O)c3ccccc3)cc2C1=O | - | - | -
COc1ccccc1C#Cc1ccc([C@H]2[C@H](C#N)N(C(=O)C3CCCC3)[C@H]2CO)cc1 | - | . | -
O=C(Cc1ccncc1)N1C[C@@H]2N[C@H](C1)C2c1ccc(-c2cccc(F)c2)cc1 (stereo partly specified) | - | . | -
CN(C)C(=O)c1ccc(-c2ccc([C@H]3[C@@H](CO)N4CCCCN(S(C)(=O)=O)C[C@H]34)cc2)cc1 | - | - | -
Cc1ccc(S(=O)(=O)Nc2ccc3c(c2)C(=O)N([C@@H](C)CO)C[C@H](C)[C@@H](CN(C)S(=O)(=O)c2ccccc2)OCCCC[C@@H](C)O3)cc1 | - | - | -
COCC(=O)N1CC2(CN(Cc3nccs3)C2)c2c(n(C)c3cc(OC)ccc23)[C@H]1CO | - | . | -
Fc1cccc(-c2ccc(C3[C@@H]4CN(Cc5cccnc5)C[C@H]3N4)cc2)c1 (stereo partly specified) | -90! | . | -
COc1ccc2c3c(n(C)c2c1)[C@@H](CO)N(C(=O)Nc1ccc(F)cc1)CC31CCN(Cc2cccnc2)CC1 | -89 | . | -
Cc1ccc(S(=O)(=O)N[C@@H]2CC[C@H](CC(=O)NCc3ccncn3)O[C@@H]2CO)cc1 | - | - | .
C[C@@H]1CN([C@@H](C)CO)C(=O)c2cc(NS(=O)(=O)c3ccccc3)ccc2O[C@H]1CN(C)Cc1ccc(C(=O)Nc2ccccc2N)cc1 | -83.1 | . | -
C[C@@H]1CCCCO[C@@H](CN(C)Cc2ccc(C(=O)Nc3ccccc3N)cc2)[C@@H](C)CN([C@H](C)CO)C(=O)c2cc(NC(=O)Nc3ccc(C(F)(F)F)cc3)ccc2O1 | -83 | . | -
C[C@@H]1CN([C@@H](C)CO)C(=O)Cc2cc(NC(=O)CCN3CCOCC3)ccc2O[C@@H]1CN(C)Cc1ccc(-c2ccccc2)cc1 | - | - | -
COc1ccccc1C#Cc1ccc([C@H]2[C@@H](C#N)N(C(=O)C3CCCC3)[C@H]2CO)cc1 | -97 | . | -
Cc1ccc(S(=O)(=O)Nc2ccc3c(c2)C(=O)N([C@H](C)CO)C[C@@H](C)[C@@H](CN(C)C(=O)Nc2ccccc2)OCCCC[C@@H](C)O3)cc1 | -83 | - | .
C[C@@H]1CN([C@H](C)CO)C(=O)CCCn2cc(nn2)CO[C@H]1CN(C)C(=O)c1ccc(N2CCN(C)CC2)cc1 | - | - | -
C[C@@H]1CCCCO[C@@H](CN(C)C(=O)Nc2ccc(F)cc2)[C@@H](C)CN([C@@H](C)CO)C(=O)c2cc(NC(=O)C3CCCCC3)ccc2O1 | -86 | - | -
C[C@@H]1CN([C@H](C)CO)S(=O)(=O)c2ccc(C#CCN(C)C)cc2O[C@H]1CN(C)C(=O)c1ccccc1F | - | - | -
CC(C)NC(=O)Nc1cccc2c1O[C@H](CN(C)C(=O)Nc1ccc(C(F)(F)F)cc1)[C@H](C)CN([C@@H](C)CO)C2=O | -85 | - | -
CCCC#Cc1cnc2c(c1)C(=O)N([C@H](C)CO)C[C@H](C)[C@H](CN(C)C(=O)Nc1c(C)noc1C)O2 | - | - | -
COc1ccc2c3c([nH]c2c1)[C@H](CO)N(C(=O)C1CCCCC1)CC31CCN(Cc2nccs2)CC1 | -88 | . | -
Cc1ccc(S(=O)(=O)N(C)C[C@@H]2OCCCC[C@H](C)Oc3ccc(NC(=O)Nc4ccccc4)cc3C(=O)N([C@H](C)CO)C[C@H]2C)cc1 | -89.9 | - | -
COc1ccc(S(=O)(=O)Nc2ccc3c(c2)C(=O)N([C@H](C)CO)C[C@@H](C)[C@H](CN(C)C(=O)Nc2ccc(C(F)(F)F)cc2)OCCCC[C@H](C)O3)cc1 | - | - | -
SMILES | Pf Dd2 inh | Tcruzi prolif | C diff HTS
N#C[C@@H]1[C@@H](c2ccccc2)[C@H](CO)N1C(=O)CN1CCOCC1 | - | - | -
O=C(C[C@H]1C=C[C@H](NC(=O)C2CCOCC2)[C@@H](CO)O1)Nc1nccs1 | - | . | -
COc1ccc2c3c([nH]c2c1)[C@@H](CO)N(Cc1nccs1)CC31CN(Cc2nccs2)C1 | - | . | -
CNC[C@@H]1Oc2ccc(NC(=O)Nc3ccc(OC)cc3)cc2CC(=O)N([C@@H](C)CO)C[C@@H]1C | - | - | -
C[C@H](CO)N1C[C@H](C)[C@@H](CN(C)CC2CCCCC2)Oc2ccc(NC(=O)Nc3ccc(F)cc3)cc2CC1=O | -90 | - | -
Cc1ccc(S(=O)(=O)N(C)C[C@H]2OCCCC[C@@H](C)Oc3ccc(NC(=O)NC(C)C)cc3C(=O)N([C@H](C)CO)C[C@H]2C)cc1 | - | - | -

Screening data deposited in PubChem by Broad Institute.
